Active and inactive are the calls of the source.
Columns and labels:
[1] = tested on: Plasmodium falciparum Sir2 (PF13_0152, Sir2A); assay: Plasmodium falciparum Sir2A binding compounds – biochemical, small-molecule microarray, 635 nm fluorescence, primary screen (AID 1098); details: fluorescence 635 nm, higher = more signal;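 note: score merges spot fluorescence intensity with its signal-to-noise ratio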
[2] = probe aDKK1 binding to arrayed compounds – biochemical, biotinylated probe, 635/667 nm fluorescence, primary screen (AID 1099); details: small-molecule microarray, higher = more signal;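 note: score merges 667nm spot fluorescence with signal to noise across triplicate slides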
[3] = probe aCHRDL2 binding to arrayed compounds – biochemical, biotinylated probe, 635/667 nm fluorescence, primary screen (AID 1100); details: small-molecule microarray, higher = more signal
[4] = change in splice reporter luminescence, either direction, cell-based, HEK293, spliceosome inhibition project, primary screen (AID 1101); details: HEK293 splicing luciferase reporter, 24 h, higher = more signal, called active from +8 up or from −8 down;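 note: HEK293 cells carrying a splicing-competent luciferase reporter gene; test concentration not given here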
[5] = target: Fibroblast growth factor 10 (Homo sapiens) (UniProt O15520); assay: compounds binding fibroblast growth factor 10 – biochemical, small-molecule microarray, 635 nm fluorescence, primary screen (AID 1102); details: FGF10 binding, fluorescence 635 nm, higher = more signal
[6] = tested on: glycogen synthase kinase-3 (GSK3A per assay name; protocol says GSK3B); assay: compounds binding glycogen synthase kinase-3 – biochemical, small-molecule microarray, 635 nm fluorescence, GSK3A, primary screen (AID 1103); details: fluorescence 635 nm, higher = more signal; note: the record names both GSK3A and GSK3B
[7] = target: Epidermal growth factor receptor (Homo sapiens) (UniProt P00533); assay: compounds binding epidermal growth factor receptor – biochemical, small-molecule microarray, 635 nm fluorescence, primary screen (AID 1104); details: EGFR binding, higher = more signal;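 note: score merges 667 nm emission intensity with spot signal to noise over triplicate slides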
[8] = target: Follistatin-related protein 3 (Homo sapiens) (UniProt O95633); assay: compounds binding follistatin-related protein 3 – biochemical, small-molecule microarray, 635 nm fluorescence, primary screen (AID 1105); details: FSTL3 binding, higher = more signal;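 note: score merges emission near 667 nm and signal to noise per printed spot across three slides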
[9] = target: Dickkopf-related protein 1 (Homo sapiens) (UniProt O94907); assay: small molecules binding DKK1 protein – biochemical, small-molecule microarray, 635 nm fluorescence scan, primary screen (AID 1106); details: higher = more signal;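 note: score merges emission near 667 nm with signal to noise over three replicate slides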
[10] = tested on: Inhibin beta A chain (activin A); assay: small molecules binding activin A – biochemical, small-molecule microarray, 635 nm fluorescence scan, primary screen (AID 1107); details: INHBA, higher = more signal;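 note: mouse activin A protein probed at 4.33 µg/mL on printed slides; score merges bound-protein fluorescence near 667 nm with spot signal-to-noise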
[11] = tested on: Human papillomavirus type 1a protein E7 (residues 44-93); assay: small molecules binding HPV E7 44-93 – biochemical, small-molecule microarray, residues 44-93, 635 nm fluorescence, primary screen (AID 1108); details: fluorescence 635 nm, higher = more signal;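 note: E7 fragment applied at 1 µg/mL in TBST for 1 h at 4 C; score combines spot fluorescence with its signal to noise ratio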
[12] = hepatitis C replication reporter changes, two-sided – Huh7 cells, luciferase reporter, HCV replication inhibitor project, primary screen (AID 1109); details: Huh7 HCV replicon luciferase reporter, 48 h; higher = more signal;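 note: huh7 hepatoma cells harbouring a luciferase neomycin HCV replicon reporter; luciferase luminescence as measure of HCV replicon replication; test concentration not given here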
[13] = target: Left-right determination factor 2 (Homo sapiens) (UniProt O00292); assay: small molecules binding LEFTY2 protein – biochemical, small-molecule microarray, 635 nm fluorescence scan, primary screen (AID 1110); details: higher = more signal
[14] = target: Calmodulin-1 (Homo sapiens) (UniProt P0DP23); assay: small molecules binding calmodulin-1 with EGTA – biochemical, small-molecule microarray, Cy5-labelled CALM1, profiling panel (AID 1111); details: Cy5-CALM1 binding fluorescence, higher = more signal;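 note: labelled calmodulin applied in Tris saline Tween buffer holding calcium plus EGTA and DTT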
[15] = target: Calmodulin-1 (Homo sapiens) (UniProt P0DP23); assay: small molecules binding Ca-loaded calmodulin-1 – biochemical, small-molecule microarray, Cy5-labelled CALM1, plus calcium, artefact control for SMM control-protein annotation, profiling panel (AID 1112); details: Cy5-CALM1 binding fluorescence, higher = more signal;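 note: score merges spot fluorescence with signal to noise from triplicate slides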
[16] = probe aWnt5a binding to arrayed compounds – biochemical, biotinylated probe, 635/667 nm fluorescence, primary screen (AID 1113); details: small-molecule microarray, higher = more signal;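 note: score merges 667 nm fluorescence intensity with signal-to-noise per printed feature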
[17] = probe aShh binding to arrayed compounds – biochemical, biotinylated probe, 635/667 nm fluorescence, primary screen (AID 1114); details: small-molecule microarray, higher = more signal;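 note: probe is biotin-labelled aShh protein from a stem cell growth factor screen; measures binding of labelled protein to compounds printed on the slide; score merges feature fluorescence at 667 nm with signal-to-noise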
[18] = probe aNog binding to arrayed compounds – biochemical, biotinylated probe, 635/667 nm fluorescence, primary screen (AID 1115); details: small-molecule microarray, higher = more signal;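 note: probe is biotinylated aNog protein used at 0.15 µg/mL for 1 h at 4 C; z-score combines 667 nm fluorescence of each spot with its signal to noise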
[19] = target: Torsin-1A-interacting protein 1 (Homo sapiens) (UniProt Q5JTV8); assay: compound microarray binding of lysate hLAP1 – cell lysate, small-molecule microarray, COS7 lysate, 635/667 nm fluorescence, primary screen (AID 1116); details: 635 nm fluorescence, higher = more signal
[20] = target: Alpha-bungarotoxin (Bungarus multicinctus) (UniProt P60615); assay: compounds binding labelled alpha-BTX control protein – biochemical, small-molecule microarray, Alexa647 label, 635/667 nm fluorescence, artefact control for SMM control protein annotation, profiling panel (AID 1117); details: alpha-BTX-A647 binding fluorescence, higher = more signal
Alpha-bungarotoxin (Bungarus multicinctus), sequence (P60615 whole entry, looked up): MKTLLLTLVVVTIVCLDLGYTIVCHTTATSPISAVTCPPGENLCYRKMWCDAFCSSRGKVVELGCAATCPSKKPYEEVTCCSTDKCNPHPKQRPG

Dickkopf-related protein 1 (Homo sapiens), sequence (O94907 whole entry, looked up): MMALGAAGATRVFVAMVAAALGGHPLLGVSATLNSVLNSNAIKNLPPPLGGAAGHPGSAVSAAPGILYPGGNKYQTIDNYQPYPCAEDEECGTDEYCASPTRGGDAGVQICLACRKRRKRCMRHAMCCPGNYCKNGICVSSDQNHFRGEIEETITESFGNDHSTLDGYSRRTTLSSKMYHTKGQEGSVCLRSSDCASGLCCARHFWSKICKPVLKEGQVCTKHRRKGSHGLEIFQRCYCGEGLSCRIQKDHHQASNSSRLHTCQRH
Left-right determination factor 2 (Homo sapiens), sequence (O00292 whole entry, looked up): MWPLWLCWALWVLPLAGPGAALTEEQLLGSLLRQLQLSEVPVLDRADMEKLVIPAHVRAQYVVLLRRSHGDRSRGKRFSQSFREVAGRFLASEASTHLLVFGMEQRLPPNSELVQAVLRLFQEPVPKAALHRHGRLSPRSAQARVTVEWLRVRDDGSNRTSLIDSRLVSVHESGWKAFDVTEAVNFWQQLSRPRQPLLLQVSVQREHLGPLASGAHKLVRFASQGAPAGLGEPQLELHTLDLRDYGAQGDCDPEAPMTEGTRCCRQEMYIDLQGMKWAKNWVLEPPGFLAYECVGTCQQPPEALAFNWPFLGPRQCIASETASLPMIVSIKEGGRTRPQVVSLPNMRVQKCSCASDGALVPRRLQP
Epidermal growth factor receptor (Homo sapiens), sequence (P00533 whole entry, looked up): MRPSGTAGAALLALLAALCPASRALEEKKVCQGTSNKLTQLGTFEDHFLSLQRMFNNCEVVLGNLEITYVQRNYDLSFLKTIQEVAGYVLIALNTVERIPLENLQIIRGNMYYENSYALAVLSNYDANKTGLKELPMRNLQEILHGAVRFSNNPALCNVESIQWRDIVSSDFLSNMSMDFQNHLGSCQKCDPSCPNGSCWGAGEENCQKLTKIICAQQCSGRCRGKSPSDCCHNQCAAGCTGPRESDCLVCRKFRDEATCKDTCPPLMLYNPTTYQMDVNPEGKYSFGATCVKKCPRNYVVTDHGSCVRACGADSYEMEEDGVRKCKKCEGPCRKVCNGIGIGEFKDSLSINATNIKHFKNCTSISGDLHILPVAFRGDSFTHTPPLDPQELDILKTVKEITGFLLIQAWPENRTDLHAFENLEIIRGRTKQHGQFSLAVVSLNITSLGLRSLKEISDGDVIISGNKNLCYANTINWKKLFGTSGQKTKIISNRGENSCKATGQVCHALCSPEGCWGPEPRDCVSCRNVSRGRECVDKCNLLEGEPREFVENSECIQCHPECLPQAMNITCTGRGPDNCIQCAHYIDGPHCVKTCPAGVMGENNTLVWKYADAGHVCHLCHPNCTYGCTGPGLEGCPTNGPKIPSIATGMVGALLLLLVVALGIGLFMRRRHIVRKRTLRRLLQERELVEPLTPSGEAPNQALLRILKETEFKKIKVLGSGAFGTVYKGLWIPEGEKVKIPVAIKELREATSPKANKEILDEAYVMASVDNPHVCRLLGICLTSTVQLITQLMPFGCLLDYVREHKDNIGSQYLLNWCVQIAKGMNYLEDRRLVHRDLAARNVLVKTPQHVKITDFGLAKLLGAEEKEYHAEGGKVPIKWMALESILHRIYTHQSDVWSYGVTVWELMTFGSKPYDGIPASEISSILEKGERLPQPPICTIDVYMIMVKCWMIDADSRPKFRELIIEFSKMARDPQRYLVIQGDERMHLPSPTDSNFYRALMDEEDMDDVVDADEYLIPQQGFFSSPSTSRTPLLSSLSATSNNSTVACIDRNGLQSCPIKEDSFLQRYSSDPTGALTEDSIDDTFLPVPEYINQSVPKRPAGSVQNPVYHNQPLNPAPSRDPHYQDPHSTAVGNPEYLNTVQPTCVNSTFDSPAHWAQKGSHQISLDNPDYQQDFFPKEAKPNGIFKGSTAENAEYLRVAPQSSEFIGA
Torsin-1A-interacting protein 1 (Homo sapiens), sequence (Q5JTV8 whole entry, looked up): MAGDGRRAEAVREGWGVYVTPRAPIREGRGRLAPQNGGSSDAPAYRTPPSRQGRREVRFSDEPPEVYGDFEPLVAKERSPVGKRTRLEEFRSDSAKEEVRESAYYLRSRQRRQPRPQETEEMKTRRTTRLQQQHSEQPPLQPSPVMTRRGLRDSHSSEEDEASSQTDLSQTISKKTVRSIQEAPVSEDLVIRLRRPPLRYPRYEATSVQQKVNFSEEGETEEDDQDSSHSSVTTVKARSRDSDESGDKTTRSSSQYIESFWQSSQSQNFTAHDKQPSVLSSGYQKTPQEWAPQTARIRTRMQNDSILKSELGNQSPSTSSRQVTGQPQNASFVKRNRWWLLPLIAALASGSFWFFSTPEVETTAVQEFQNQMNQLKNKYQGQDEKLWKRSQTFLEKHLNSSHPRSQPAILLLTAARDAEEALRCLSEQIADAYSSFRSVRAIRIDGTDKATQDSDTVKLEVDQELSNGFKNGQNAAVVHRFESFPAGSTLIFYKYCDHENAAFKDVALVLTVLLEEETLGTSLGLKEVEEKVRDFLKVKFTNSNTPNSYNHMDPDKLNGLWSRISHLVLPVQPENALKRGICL
Fibroblast growth factor 10 (Homo sapiens), sequence (O15520 whole entry, looked up): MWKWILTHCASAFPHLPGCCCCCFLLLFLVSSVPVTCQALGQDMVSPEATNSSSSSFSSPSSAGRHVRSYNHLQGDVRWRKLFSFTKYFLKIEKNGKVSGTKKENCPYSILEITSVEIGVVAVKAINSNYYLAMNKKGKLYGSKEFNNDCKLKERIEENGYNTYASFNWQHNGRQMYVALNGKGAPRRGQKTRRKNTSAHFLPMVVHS
Follistatin-related protein 3 (Homo sapiens), sequence (O95633 whole entry, looked up): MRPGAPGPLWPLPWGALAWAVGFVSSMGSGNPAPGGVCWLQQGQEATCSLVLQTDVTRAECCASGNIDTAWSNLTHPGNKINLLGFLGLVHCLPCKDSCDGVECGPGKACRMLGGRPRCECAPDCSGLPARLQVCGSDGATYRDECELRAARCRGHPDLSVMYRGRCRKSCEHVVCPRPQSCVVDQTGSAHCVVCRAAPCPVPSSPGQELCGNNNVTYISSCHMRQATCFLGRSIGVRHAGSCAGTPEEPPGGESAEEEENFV

Row | Structure (SMILES) | composite z-score [1] | composite z-score [2] | composite z-score [3] | z-score [4] | composite z-score [5] | composite z-score [6] | composite z-score [7] | composite z-score [8] | composite z-score [9] | composite z-score [10] | composite z-score [11] | z-score [12] | composite z-score [13] | composite z-score [14] | composite z-score [15] | composite z-score [16] | composite z-score [17] | composite z-score [18] | composite z-score [19] | composite z-score [20]
1 | O=C1NCC(=O)N2[C@@H]1C[C@@H](C(=O)O)[C@H]2c1ccc(O)cc1 | 1.41 | -0.0052 | 0.128 | -0.22 (inactive) | 0.944 | 1.32 | -0.0519 | 1.37 | 1.78 | 0.571 | 1.4 | 2.63 | 0.834 | 0.458 | -0.451 | -0.0758 | 0.123 | -0.36 | -0.0956 | 0.707
2 | COc1ccc(NN2C(C(O)c3ccco3)C=CC3C(=O)N(C4CCCCC4)C(=O)C32)cc1 (stereo not given) | 1.39 | 0.456 | 0.689 | 0.157 (inactive) | 1.35 | 1.32 | 0.423 | 1.49 | 0.0006 | 0.725 | 1.42 | 0.224 | 0.519 | 0.9 | 0.267 | 0.0613 | 0.0639 | 0.353 | 0.605 | 0.916
3 | O=C1NC(=O)C2C1C=CC(C(O)c1c(F)cccc1Cl)N2Nc1ccccn1 (stereo not given) | 0.419 | 0.282 | 0.171 | 0.824 (inactive) | 0.48 | 0.198 | 0.409 | 0.262 | 0.465 | 1.13 | -0.465 | -0.469 | 0.5 | -1.19 | -0.625 | 0.0108 | -0.0274 | -0.207 | 0.505 | -0.358
4 | Cc1ccc(S[C@]2(C(=O)NCC(F)(F)F)CC(=O)N(Cc3ccccc3)[C@@H]2c2ccc(CO)cc2)cc1 | 1.54 | 0.382 | 0.767 | -0.676 (inactive) | -0.409 | -0.507 | -0.938 | -0.763 | -1.32 | -0.0219 | -0.341 | -1.54 | -1.73 | -0.23 | 0.526 | -0.169 | -0.268 | -0.186 | 0.122 | -0.0421
5 | CN1C(=O)C2C=CC(C(O)c3c(F)cccc3Cl)N(Nc3ccccc3)C2C1=O (stereo not given) | 1.54 | 0.308 | 0.92 | 1.29 (inactive) | 0.657 | -0.0475 | 0.257 | 0.71 | -0.534 | 0.909 | 1.19 | -0.659 | -0.445 | 1.45 | 0.496 | -0.0276 | 0.432 | 0.707 | 0.0127 | 0.904
6 | COC(=O)[C@@]1(Cc2ccccc2)[C@H]2c3cc(C(=O)N4CCCC4)n(Cc4ccsc4Br)c3C[C@H]2CN1C(=O)c1ccccc1 | 0.31 | 1.13 | 1.37 | -1.31 (inactive) | 0.832 | 0.572 | -0.105 | 0.906 | -0.825 | 0.748 | 1.45 | -2.73 | -0.505 | 1.6 | 1.17 | 0.332 | -0.0789 | 1.99 | 0.545 | 1.23
7 | COCCOC(=O)N1C(=O)[C@@]2(c3cc(C#CCNC(N)=O)ccc31)[C@H](C(=O)N1CCCCCCC1)[C@H]1C(=O)O[C@H](c3ccccc3)[C@H](c3ccccc3)N1[C@@H]2c1ccc(O)cc1 | 1.25 | -0.124 | 0.526 | 0.392 (inactive) | 0.527 | 1 | 0.734 | 1.28 | 0.751 | 1.27 | 0.964 | -1.07 | 0.212 | 0.356 | -0.947 | -0.164 | -0.214 | -0.456 | 0.546 | 0.863
8 | O=C1OCC=C[C@H]2OC34C=CCN(c5ccc(Cl)cc5)C(=O)[C@H]3N(CCCCCO)C(=O)[C@@H]4[C@@H]12 (stereo not given in full) | 0.311 | -0.204 | 0.822 | -0.784 (inactive) | -1.23 | -1.26 | -1.44 | -1.51 | -1.22 | -0.262 | -0.932 | -0.621 | -1.92 | -0.501 | 0.0666 | -0.172 | 0.0121 | 0.347 | 0.0462 | -1.64
9 | COC(=O)[C@@]1(Cc2ccc(F)cc2)[C@H]2c3cc(C(=O)N4CCCC4)n(CCc4c[nH]c5ccc(OC)cc45)c3C[C@H]2CN1C(=O)c1ccccc1 | 1.03 | 1.6 | 1.01 | -3.28 (inactive) | 1.53 | 1.18 | 0.763 | 0.735 | 0.0605 | 1.06 | 1.4 | -2.22 | 0.474 | 1.92 | 0.878 | 1.19 | 1.17 | 2.98 | 0.781 | 1.23
10 | C=C(COC)/C(=C/C[C@@H](OC(=O)c1ccncc1)c1ccc(OCCO)cc1)c1cnc2ccccc2c1 | 0.212 | 0.0923 | -0.0001 | -0.275 (inactive) | 1.46 | 1.3 | 1.35 | 1.58 | 0.99 | 1.95 | 1.3 | -1.59 | 1.12 | 0.695 | -0.604 | 0.0151 | -0.167 | 0.827 | 1.66 | 1.5
11 | COc1ccc(CCNC(=O)[C@@]2(Sc3ccc(C)cc3)CC(=O)N(Cc3cc(C(F)(F)F)cc(C(F)(F)F)c3)[C@@H]2c2ccc(CO)cc2I)cc1 | 1.15 | 0.277 | 0.901 | -0.871 (inactive) | -0.447 | -0.223 | -1.06 | -0.0666 | -0.744 | 0.533 | 1.27 | -1.89 | -1.07 | 0.435 | -0.45 | -0.0869 | 0.23 | -0.0592 | 0.282 | 1.73

Reference: PubChem BioAssay
